Experimental data as given in PubChem BioAssay (Tox21).
A number with no mark means an inactive call. Records with an inconclusive call do not appear. Where a call stands in place of a potency, no number is given. Calls of active or inactive are those of the source. Unless noted, the call rests on the fitted dose curve; in most records, active means well fitted curve in the direction sought with a large enough effect in the repeat runs; inconclusive means weak or mixed curves; inactive means no such curve, though single readings can be large; an effect the other way counts as inactive or inconclusive.

Experiments:
[1] = molecular target: Nuclear receptor subfamily 1 group I member 3 (Homo sapiens) (UniProt Q14994); assay: qHTS assay to identify small molecule antagonists of the constitutive androstane receptor (CAR) signaling pathway (AID 1224838); further: nearly all actives have a fitted effect of over 40% in size; further: potency means the concentration at half of the fitted maximal effect
Procedure, shortened: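 HepG2 cells stably co-transfected with hCAR and a CYP2B6-2.2kb luciferase reporter were seeded 4 h before compound addition at 15 concentrations. Cells were stimulated with 50 nM CITCO (final) for 24 h at 37 C; luciferase luminescence was then read.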

[2] = molecular target: Nuclear receptor subfamily 1 group I member 3 (Homo sapiens) (UniProt Q14994); assay: qHTS assay to identify small molecule agonists of the constitutive androstane receptor (CAR) signaling pathway (AID 1224839); further: nearly all actives have a fitted effect of over 15% in size; further: potency means the concentration at half of the fitted maximal effect;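 on activation: HepG2 cells stably carrying human CAR and a CYP2B6 luciferase reporter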
Procedure, shortened: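 HepG2 cells stably expressing hCAR and a CYP2B6-2.2kb luciferase reporter were treated with compounds at 15 concentrations plus 0.75 uM PK11195 (final) for 24 h at 37 C; luminescence was read after ONE-Glo addition.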

[3] = qHTS assay to identify small molecule antagonists of the estrogen related receptor signaling pathway with the pleiotropic PPARgamma coactivator (PGC) from Tox21 10K library (AID 1224841; call rule not given here; further: potency means the concentration at half of the fitted maximal effect; actives are mostly falling curves and most rising ones were filed inactive; nearly all actives have a fitted effect of over 50% in size)
Procedure, shortened: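 PGC/ERR reporter cells were seeded at 2,000 cells/well and held 6 hours at 37 C/5% CO2 before pin-tool addition of compounds in DMSO. After 18 hours at 37 C, One-Glo was added and luminescence read after 30 minutes at room temperature.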

[4] = qHTS assay to identify small molecule agonists of the estrogen related receptor signaling pathway with the pleiotropic PPARgamma coactivator (PGC) from Tox21 10K library (AID 1224842); further: nearly all actives have a fitted effect of over 15% in size
Procedure, shortened: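 PGC/ERR reporter cells (NTP line) were seeded 2,000 per well, rested 6 h at 37 C/5% CO2, then pin-dosed with compounds in DMSO for 18 h at 37 C; luciferase read by One-Glo luminescence after 30 min at room temperature.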

[5] = molecular target: Thyrotropin receptor (Homo sapiens) (UniProt P16473); assay: qHTS assay to identify small molecule agonists of the thyroid stimulating hormone receptor (TSHR) signaling pathway (AID 1224843; calls by dose curve; further: nearly all actives have a fitted effect of over 45% in size)
Procedure, shortened: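 TSHR-expressing HEK293 cells (800 per well) were exposed to compounds for 30 min at room temperature. cAMP was then detected by HTRF competition with cAMP-d2 and anti-cAMP cryptate, read after 1 h at room temperature. Fifteen concentrations, triplicate.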

[6] = qHTS assay to identify small molecule antagonists of the estrogen related receptor (ERR) signaling pathway from Tox21 library (AID 1224848); further: potency means the concentration at half of the fitted maximal effect; nearly all actives have a fitted effect of over 50% in size
Procedure, shortened: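 Cells: ERR line, 2,000/well; 6 h preincubation 37 C/5% CO2. Cpd in DMSO via pin tool; 18 h, 37 C. ONE-Glo, 30 min RT, luminescence.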

[7] = qHTS assay to identify small molecule agonists of the estrogen related receptor (ERR) signaling pathway from Tox21 library (AID 1224849; calls by dose curve; further: nearly all actives have a fitted effect of over 15% in size); conditions: ERR reporter cell line, ONE-Glo luciferase, 18 h; at 92.4 µM (top of the series) unless noted
Procedure, shortened: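 ERR reporter cell line (NTP) seeded, rested 6 h at 37 C/5% CO2, then pinned with Tox21 compounds in DMSO. After 18 h at 37 C, ONE-Glo luciferase luminescence was read following 30 min at room temperature.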

[8] = qHTS RealTime-Glo MT Cell Viability Assay in HEK293 cells - 32 hour (AID 1224868); further: nearly all actives have a fitted effect of over 50% in size; further: potency means the concentration at half of the fitted maximal effect
Procedure, shortened: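 Homogeneous bioluminescent viability format in HEK293 cells (600 cells/well). Following 5 h at 37 C/5% CO2, 23 nL compound was pintooled; the signal was measured repeatedly during 40 h incubation.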

[9] = A CellTox Green Cytotoxicity Assay to monitor cytotoxicity in HEK293 cells - 0 hour (AID 1224869); further: nearly all actives have a fitted effect of over 50% in size; further: potency means the concentration at half of the fitted maximal effect
Procedure, shortened: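 HEK293 cells premixed with CellTox Green dye were seeded at 600 cells/well and left 5 h at 37 C/5% CO2 before pin transfer of 23 nL compound in DMSO. Fluorescence from dye bound to dead-cell DNA was read during 40 h treatment.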

[10] = qHTS RealTime-Glo MT Cell Viability Assay in HepG2 cells - 40 hour (AID 1224870); further: nearly all actives have a fitted effect of over 50% in size; further: potency means the concentration at half of the fitted maximal effect
Procedure, shortened: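 HepG2 cells mixed with RealTime-Glo MT reagents (NanoLuc plus cell-permeant prosubstrate) were seeded at 600 cells/well, incubated 5 h at 37 C/5% CO2, then pinned with compounds in DMSO; nonlytic luminescence tracked viability during 40 h treatment.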

[11] = molecular target: Luciferin 4-monooxygenase (Photinus pyralis) (UniProt P08659); assay: qHTS assay to identify small molecule inhibitors of firefly luciferase (AID 1224835); further: nearly all actives have a fitted effect of over 25% in size; further: potency means the concentration at half of the fitted maximal effect
Procedure, shortened: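 Quantitative HTS format; KM concentrations of both substrates. Purified P. pyralis FLuc activity quantified from luminescence images.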

[12] = qHTS assay to identify small molecule agonists of the hypoxia (HIF-1) signaling pathway (AID 1224846; active means well fitted activation curve with a large enough effect in the signal ratio in the repeat runs, not every such curve was filed as active; the % refers to the signal ratio)
Procedure, shortened: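 HRE-bla ME-180 cells (beta-lactamase reporter under hypoxia response element) were plated at 2,000 cells/well in medium with 0.5% dialyzed FBS, rested 5 hrs, then given compounds in DMSO for 17 hrs at 37C, 5% CO2. Reporter induction was read with CCF4-AM FRET substrate.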

[13] = qHTS assay to identify small molecule agonists of H2AX (AID 1224845; active means well fitted activation curve with a large enough effect in the signal ratio in the repeat runs, not every such curve was filed as active; the % refers to the signal ratio; further: potency means the concentration at half of the fitted maximal effect)
Procedure, shortened: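 Wild-type CHO-K1 cells plated overnight, then exposed 3 hr at 37C to compounds at 15 concentrations (0.76% DMSO). Lysed, then HTRF anti-pH2AX(S139)-cryptate/anti-H2AX-d2 detection after 24 hr at room temperature; emissions 665 and 620 nm.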

[14] = qHTS assay to identify small molecule agonists of H2AX - cell viability counter screen (AID 1224847; calls by dose curve; further: nearly all actives have a fitted effect of over 30% in size; further: potency means the concentration at half of the fitted maximal effect)
Procedure, shortened: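 Wild-type CHO-K1 cells (10% FBS medium) were plated overnight at 37C, exposed to compounds at 15 concentrations for 3 hr at 37C (0.76% DMSO final), and viability was read as CellTiter-Glo luminescence after 30 min at room temperature.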

[15] = qHTS RealTime-Glo MT Cell Viability Assay in HepG2 cells - 24 hour (AID 1224867); further: nearly all actives have a fitted effect of over 50% in size; further: potency means the concentration at half of the fitted maximal effect
Procedure, shortened: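 Cell number in HepG2 cultures estimated from NanoLuc luminescence generated by metabolic reduction of a prosubstrate by living cells. The homogeneous, nonlytic format allowed repeated reads at 0, 8, 16, 24, 32 and 40 h of compound exposure.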

[16] = qHTS assay to identify small molecule agonists of the constitutive androstane receptor (CAR) signaling pathway - cell viability counter screen (AID 1224836); further: nearly all actives have a fitted effect of over 45% in size; further: potency means the concentration at half of the fitted maximal effect
Procedure, shortened: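 HepG2 cells stably carrying hCAR and a CYP2B6-2.2kb reporter were plated 4 h, then given compounds at 15 concentrations plus PK11195 (final 0.75 uM). After 23 h at 37 C, viability was read by CellTiter-Fluor fluorescence.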

[17] = qHTS assay to identify small molecule antagonists of the constitutive androstane receptor (CAR) signaling pathway - cell viability counter screen (AID 1224837); further: nearly all actives have a fitted effect of over 45% in size; further: potency means the concentration at half of the fitted maximal effect
Procedure, shortened: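 HepG2 cells stably expressing hCAR and a CYP2B6-2.2kb reporter were plated and pre-incubated 4 hr at 37 C/5% CO2, then given compounds at 15 concentrations plus 50 nM CITCO (final). After 23 hr, viability was read by CellTiter-Fluor fluorescence.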

[18] = qHTS assay to identify small molecule agonists of the hypoxia (HIF-1) signaling pathway - cell viability counter screen (AID 1224844; calls by dose curve)
Procedure, shortened: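 HRE-bla ME-180 cells in medium with 0.5% dialyzed FBS were preincubated 5 hrs at 37C, exposed to compounds for 17 hrs, then viability was read as CellTiter-Glo luminescence after 30 min at room temperature, in the reporter wells.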

[19] = qHTS assay to identify small molecule antagonists of the estrogen related receptor signaling pathway with the pleiotropic PPARgamma coactivator (PGC) from Tox21 10K library - cell viability counter screen (AID 1224840; active means well fitted cell-killing curve with a large enough effect in the repeat runs, not every such curve was filed as active; further: nearly all actives have a fitted effect of over 40% in size; further: potency means the concentration at half of the fitted maximal effect)
Procedure, shortened: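 PGC/ERR cells were seeded at 2,000 cells/well and left 6 hours at 37 C/5% CO2 before pin-tool addition of compounds in DMSO. After 17.5 hours at 37 C, CellTiter-Fluor was added and fluorescence read 30 minutes later.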

Chain of Thyrotropin receptor (Homo sapiens) (P16473 whole entry, looked up): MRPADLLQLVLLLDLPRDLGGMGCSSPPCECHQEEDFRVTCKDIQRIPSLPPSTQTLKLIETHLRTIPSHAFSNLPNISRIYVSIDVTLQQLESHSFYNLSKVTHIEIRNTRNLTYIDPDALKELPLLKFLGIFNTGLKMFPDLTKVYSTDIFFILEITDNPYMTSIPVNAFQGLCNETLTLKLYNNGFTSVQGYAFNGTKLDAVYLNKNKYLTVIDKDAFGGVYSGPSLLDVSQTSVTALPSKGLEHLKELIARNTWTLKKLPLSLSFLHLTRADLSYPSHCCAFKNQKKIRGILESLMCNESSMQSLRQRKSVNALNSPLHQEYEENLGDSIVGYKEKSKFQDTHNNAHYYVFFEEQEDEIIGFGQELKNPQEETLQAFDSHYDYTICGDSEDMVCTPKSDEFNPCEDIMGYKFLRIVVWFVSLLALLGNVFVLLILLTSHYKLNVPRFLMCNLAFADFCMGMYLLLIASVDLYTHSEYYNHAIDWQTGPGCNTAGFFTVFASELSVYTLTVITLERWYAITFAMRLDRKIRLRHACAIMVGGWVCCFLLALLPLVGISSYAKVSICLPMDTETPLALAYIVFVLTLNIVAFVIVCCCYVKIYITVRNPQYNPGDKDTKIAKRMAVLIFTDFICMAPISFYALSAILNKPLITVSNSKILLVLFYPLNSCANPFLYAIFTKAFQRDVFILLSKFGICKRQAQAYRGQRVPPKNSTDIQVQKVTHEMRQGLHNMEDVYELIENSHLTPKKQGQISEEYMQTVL
Chain of Nuclear receptor subfamily 1 group I member 3 (Homo sapiens) (Q14994 whole entry, looked up): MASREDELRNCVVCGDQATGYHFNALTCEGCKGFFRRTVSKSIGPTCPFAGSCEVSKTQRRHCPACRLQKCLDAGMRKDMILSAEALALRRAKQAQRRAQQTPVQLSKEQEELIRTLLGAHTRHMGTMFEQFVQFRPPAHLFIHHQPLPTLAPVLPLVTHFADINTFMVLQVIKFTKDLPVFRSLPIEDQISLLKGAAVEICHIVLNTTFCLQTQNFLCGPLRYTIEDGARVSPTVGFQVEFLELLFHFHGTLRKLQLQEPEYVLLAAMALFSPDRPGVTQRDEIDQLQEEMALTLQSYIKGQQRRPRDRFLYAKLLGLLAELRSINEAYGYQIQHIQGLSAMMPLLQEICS
Chain of Luciferin 4-monooxygenase (Photinus pyralis) (P08659 whole entry, looked up): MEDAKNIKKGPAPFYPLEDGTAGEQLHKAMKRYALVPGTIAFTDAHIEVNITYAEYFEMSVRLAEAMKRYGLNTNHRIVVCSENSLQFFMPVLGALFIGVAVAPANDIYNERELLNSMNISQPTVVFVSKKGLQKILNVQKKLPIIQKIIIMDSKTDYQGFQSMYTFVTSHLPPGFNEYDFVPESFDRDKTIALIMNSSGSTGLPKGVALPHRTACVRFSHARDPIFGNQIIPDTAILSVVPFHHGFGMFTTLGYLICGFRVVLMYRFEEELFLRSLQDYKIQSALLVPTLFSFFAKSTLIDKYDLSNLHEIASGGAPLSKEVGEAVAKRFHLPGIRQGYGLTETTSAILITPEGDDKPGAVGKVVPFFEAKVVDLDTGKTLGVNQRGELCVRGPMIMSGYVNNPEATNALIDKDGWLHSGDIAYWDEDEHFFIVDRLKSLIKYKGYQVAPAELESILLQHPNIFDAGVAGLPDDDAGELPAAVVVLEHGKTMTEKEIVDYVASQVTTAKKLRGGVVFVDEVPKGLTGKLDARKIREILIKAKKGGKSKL

## CC[C@@]1(O)C(=O)OCc2c1cc1n(c2=O)Cc2c-1nc1ccccc1c2/C=N/OC(C)(C)C
[1]
  Potency: 0.0376 µM (active)
[2]
  Potency: inactive
[3]
  Potency: 4.73 µM (active)
[4]
  Potency: inactive
[5]
  Potency: inactive
[6]
  Potency: 0.0596 µM (active)
[7]
  activity change, positive = activation: -54.3% [at 42.5 µM]
[8]
  Potency: 0.0239 µM (active)
[9]
  Potency: inactive
[10]
  Potency: 1.07 µM (active)

## CCOC(=O)c1nc(C(Cl)(Cl)Cl)n(-c2ccc(Cl)cc2Cl)n1
[11]
  Potency: inactive
[2]
  Potency: inactive
[4]
  Potency: inactive
[12]
  Potency: inactive
[6]
  Potency: 61.1 µM (active)
[7]
  activity change, positive = activation: -43.4%
[8]
  Potency: inactive
[9]
  Potency: inactive
[10]
  Potency: inactive

## Nc1ccc2c3c(cccc13)-c1ccccc1-2
[11]
  Potency: 22.7 µM (active)
[1]
  Potency: inactive
[2]
  Potency: 21.9 µM (active)
[5]
  Potency: inactive
[13]
  Potency: inactive
[14]
  Potency: inactive
[15]
  Potency: inactive
[8]
  Potency: 24.8 µM (active)
[9]
  Potency: 22.1 µM (active)
[10]
  Potency: inactive

## N=C1N=C(N)c2ccccc21
[16]
  Potency: 48.6 µM (active)
[17]
  Potency: 54.5 µM (active)
[1]
  Potency: 17.2 µM (active)
[2]
  Potency: inactive
[18]
  Potency: 21.9 µM (active)
[8]
  Potency: 24.5 µM (active)
[9]
  Potency: inactive

## NC(=O)C1(N2CCCCC2)CCN(CCCN2c3ccccc3CCc3ccc(Cl)cc32)CC1
[11]
  Potency: inactive
[2]
  Potency: inactive
[18]
  Potency: 21.3 µM (active)
[14]
  Potency: 55.2 µM (active)
[15]
  Potency: 23.9 µM (active)
[8]
  Potency: 21.3 µM (active)
[10]
  Potency: 23.9 µM (active)

## Cc1[nH]nc2c1N=C(c1ccccc1Cl)c1cc([N+](=O)[O-])ccc1N2
[16]
  Potency: 27.3 µM (active)
[17]
  Potency: 21.7 µM (active)
[1]
  Potency: 7.7 µM (active)
[2]
  Potency: inactive
[19]
  Potency: 34.4 µM (active)
[5]
  Potency: inactive
[14]
  Potency: 80 µM (active)
[9]
  Potency: inactive
[10]
  Potency: inactive

## CC(C)c1ccc2c(c1)CC[C@H]1[C@](C)(CN)CCC[C@]21C
[11]
  Potency: inactive
[17]
  Potency: 68.6 µM (active)
[4]
  Potency: inactive
[5]
  Potency: inactive
[18]
  Potency: 49 µM (active)
[14]
  Potency: 89.8 µM (active)
[6]
  Potency: 68.6 µM (active)
[7]
  activity change, positive = activation: -75.7%
[8]
  Potency: 11 µM (active)
[9]
  Potency: inactive
[10]
  Potency: 11 µM (active)

## Cc1ccc(-n2nc(C(C)(C)C)cc2NC(=O)Nc2ccc(OCCN3CCOCC3)c3ccccc23)cc1
[16]
  Potency: inactive
[17]
  Potency: inactive
[1]
  Potency: inactive
[19]
  Potency: inactive
[4]
  Potency: inactive
[13]
  Potency: 49.2 µM (active)
[12]
  Potency: inactive
[14]
  Potency: inactive
[7]
  activity change, positive = activation: -18.8% [at 42.5 µM]
[15]
  Potency: inactive
[9]
  Potency: inactive
[10]
  Potency: inactive
